# Measured values published in the supplement of paper PMC10981050.
# “And” between values parts separate entries of the source, which are not always exact repeats. Equal values may be shown once. Where a name gives a salt, the structure may show the parent alone.
# Experiments:
# Assay in all cases: cell viability relative to vehicle control; higher = less cytotoxic
# Details in all cases: 10 µM
# K562 = tested on: K562
# Procedure, shortened: (§1)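 CRISPR-edited SRSF2 P95 mutant and isogenic wild-type clones of four leukaemia lines were screened against Selleck bioactive, kinase and epigenetic probe libraries, with identity-inconsistent compounds removed. Compounds were acoustically dispensed into 384-well plates at a single 10 µM dose, with 2000 cells in 50 µL medium per well. After 48 h, supernatant was removed and CellTiter-Glo luminescence was read. Viability was expressed as percent of the on-plate DMSO vehicle control, analysed in Genedata Screener.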
# MARIMO = tested on: MARIMO
# Procedure, shortened: as §1
# MOLM14 = tested on: MOLM14
# Procedure, shortened: as §1
# OCI-AML2 = tested on: OCI-AML2
# Procedure, shortened: as §1
Structure (SMILES),cell viability (K562; SRSF2 genotype: SRSF2 P95H/wt),cell viability (K562; SRSF2 genotype: SRSF2 wt/wt) [%],cell viability (MARIMO; SRSF2 genotype: SRSF2 P95H/wt) [%],cell viability (MARIMO; SRSF2 genotype: SRSF2 wt/wt) [%],cell viability (MOLM14; SRSF2 genotype: SRSF2 P95H/wt) [%],cell viability (MOLM14; SRSF2 genotype: SRSF2 wt/wt) [%],cell viability (OCI-AML2; SRSF2 genotype: P95H/wt) [%],cell viability (OCI-AML2; SRSF2 genotype: wt/wt) [%]
C#CCC(Cc1cnc2nc(N)nc(N)c2n1)c1ccc(C(=O)N[C@@H](CCC(=O)O)C(=O)O)cc1 (some centres not stated) [Pralatrexate(Folotyn)],98.1% and 106%,45.8,109,108,102,73.9,98.6,104
CC[C@H]1OC(=O)C[C@@H](O)[C@H](C)[C@@H](O[C@@H]2O[C@H](C)[C@@H](O)[C@H](N(C)C)[C@H]2O)[C@@H](CCN2C[C@H](C)C[C@H](C)C2)C[C@@H](C)C(=O)/C=C/C(C)=C/[C@@H]1CO[C@@H]1O[C@H](C)[C@@H](O)[C@@H](OC)[C@H]1OC [Tilmicosin],96.5% and 94.4%,99.4,95.6,106,98.5,103,93.3,105
O=C(c1ccc(F)cc1)C1CCN(CCn2c(=O)[nH]c3ccccc3c2=O)CC1 [Ketanserin (Vulketan Gel)],98.1% and 104%,103,102,106,107,107,105,109
Cc1ccc([N+](=O)[O-])cc1S(=O)(=O)N(C)/N=C/c1cnc2ccc(Br)cn12,28.6% and 22.3%,21,7.47,3.68,0.68,0.5,1.7,17.4
C=CC(=O)Nc1cc2c(Nc3ccc(F)c(Cl)c3)ncnc2cc1OCCCN1CCOCC1 [CI-1033 (Canertinib)],66.7% and 78.1%,61.7,52,61.5,12.8,15.9,27.6,31.4
Cc1ccc(S(=O)(=O)Nc2nc3ccccc3nc2Nc2ccc3nsnc3c2)cc1 [XL147 analogue],95.3% and 101%,105,97.6,104,99.2,98.7,101,94.5
O=C(O)c1ccc(Cl)cc1O [4-Chloro-2-hydroxybenzoic acid],108% and 109%,98.6,104,103,101,107,101,115
O=C(Nc1cccc(Cl)c1)Nc1ncc(CCNc2ncnc3ccsc23)s1 [SNS-314 Mesylate],63.5% and 68.5%,75.3,68.8,76.5,18.7,12.8,28.2,30.8
Cc1cc(Nc2ncc(Cl)c(Nc3ccccc3S(=O)(=O)C(C)C)n2)c(OC(C)C)cc1C1CCNCC1 [Ceritinib (LDK378)],0.29% and 0.22%,0.14,0.2,0.23,0.06,0.11,-0.03,0.01
O=c1cc(-c2ccc(O)cc2)oc2c([C@@H]3OC[C@H](O)[C@H](O)[C@H]3O)c(O)c([C@@H]3O[C@H](CO)[C@@H](O)[C@H](O)[C@H]3O)c(O)c12 [Schaftoside],113% and 106%,113,108,107,112,105,106,105
CCCCCCCCCCCCc1ccc(S(=O)(=O)Nc2nncs2)cc1,107% and 104%,102,105,109,105,106,98.7,111
Cc1cc(-c2cc(C)c(NCCCS(=O)(=O)O)c(C)c2)cc(C)c1N,106% and 93.5%,105,96.3,111,100,108,99.9,99
O=c1n(CCCN2CCN(c3cccc(Cl)c3)CC2)nc2ccccn12 [Trazodone hydrochloride (Desyrel)],102% and 99.9%,103,105,109,106,102,106,104
N#CC[C@H](C1CCCC1)n1cc(-c2ncnc3[nH]ccc23)cn1,87.3% and 90%,97.7,78,91,68.8,82.6,60.7,57.9
C/C(=C\C(=O)OCCCCCCCCC(=O)O)C[C@@H]1OC[C@H](C[C@@H]2O[C@H]2[C@@H](C)[C@H](C)O)[C@@H](O)[C@H]1O [Mupirocin],98.8% and 99.8%,101,103,103,97.7,103,100,92
CN(C)C(=N)NC(=N)N [Metformin hydrochloride (Glucophage)],108%,110,108,110,105,104,102,116
Cn1cc(C2=C(c3cccc(N)c3)C(=O)NC2=O)c2ccccc21,51.4% and 36.7%,58.5,65.4,86,59.8,72.1,78.8,101
C#C[C@]1(O)CC[C@H]2[C@@H]3CCc4cc(OC5CCCC5)ccc4[C@H]3CC[C@@]21C [Quinestrol],78.4% and 83.7%,71,62.4,57.9,78.8,79.2,49.7,60.6
COc1ccc(CCC(=O)c2c(O)cc(O[C@@H]3O[C@H](CO)[C@@H](O)[C@H](O)[C@H]3O[C@@H]3O[C@@H](C)[C@H](O)[C@@H](O)[C@H]3O)cc2O)cc1O [Neohesperidin dihydrochalcone (Nhdc)],107% and 83.6%,84.9,82.7,90.5,82.3,86.8,89.6,84.9
CN(C)CCCNC(=O)c1ccc(-c2cc(O)c3ncccc3c2)cc1,55% and 32.1%,47.3,52.3,53,40.7,24.9,33,33.2

Structure (SMILES),cell viability (K562; SRSF2 genotype: SRSF2 P95H/wt),cell viability (K562; SRSF2 genotype: SRSF2 wt/wt) [%],cell viability (MARIMO; SRSF2 genotype: SRSF2 P95H/wt) [%],cell viability (MARIMO; SRSF2 genotype: SRSF2 wt/wt) [%],cell viability (MOLM14; SRSF2 genotype: SRSF2 P95H/wt) [%],cell viability (MOLM14; SRSF2 genotype: SRSF2 wt/wt) [%],cell viability (OCI-AML2; SRSF2 genotype: P95H/wt) [%],cell viability (OCI-AML2; SRSF2 genotype: wt/wt) [%]
CCn1cc(-c2cccc(C(F)(F)F)c2)c2sc(C(=N)NC3CCS(=O)(=O)CC3)cc2c1=O,68.1% and 71.5%,69.9,55.8,45.3,27,32.3,22.6,42.1
Oc1ccc(OCc2ccccc2)cc1 [Monobenzone (Benoquin)],89.5% and 92.4%,83.9,53.8,73,27.1,11.3,32.5,47.3
Cc1nn(C)c(COc2ccc(N3CCN(S(=O)(=O)N(C)C)CC3)cc2)c1-c1cccc2c(CCCOc3cccc4ccccc34)c(C(=O)O)n(CCN3CCOCC3)c12,93.7% and 106%,99.8,101,107,98.3,101,103,103
C=C[C@](C)(O)CC[C@@H]1[C@@]2(C)CCCC(C)(C)[C@@H]2CC[C@@]1(C)O [Sclareol],93.2% and 93.5%,95.6,94.5,94.3,106,103,89.2,85.1
O=C1c2ccc(Nc3ccc(F)cc3F)cc2CCc2ccc(OC[C@H](O)CO)cc21 [Skepinone-L],84.7% and 79.7%,77.7,91.7,100,104,102,77.2,73.7
Cc1ccc(C(=O)Nc2ccc(CN3CCN(C)CC3)c(C(F)(F)F)c2)cc1C#Cc1cnc2[nH]ncc2c1 [GZD824 Dimesylate],0.41% and 0.25%,0.26,0.31,0.33,0.15,0.17,0.16,0.2
CC1=C(CC[C@@H](C)CO[C@@H]2O[C@H](CO)[C@@H](O)[C@H](O)[C@H]2O)O[C@H]2C[C@H]3[C@@H]4CC=C5C[C@@H](O[C@@H]6O[C@H](CO)[C@@H](O[C@@H]7O[C@@H](C)[C@H](O)[C@@H](O)[C@H]7O)[C@H](O)[C@H]6O[C@@H]6O[C@@H](C)[C@H](O)[C@@H](O)[C@H]6O)CC[C@]5(C)[C@H]4CC[C@]3(C)[C@@H]12 [Pseudoprotodioscin],107% and 104%,110,99.3,104,96.2,101,110,105
CC(=O)O[C@H]1CC/C(C)=C/CC/C(C)=C/C[C@]2(C(C)C)CC[C@@]1(C)O2 [Incensole acetate],85.8% and 85.7%,91.2,85.1,89.2,68.8,67.7,84.1,85.2
CC(C)(C)NC(=O)c1cncn1C1CCN(c2ccc(-c3nnc(C(F)(F)F)o3)cn2)CC1,69% and 57.2%,63.8,53.1,64.5,56.7,45.7,8.34,20.6
C=C1CC[C@@H]2[C@](C)(COC(=O)CCC(=O)O)[C@H](OC(=O)CCC(=O)O)CC[C@@]2(C)[C@@H]1/C=C/C1=CCOC1=O [Dehydroandrographolide Succinate Potasium Sa],105% and 103%,105,105,101,99.1,105,109,104
COc1cc(C(=O)O)ccc1O [Vanillic acid],103% and 97.7%,111,98.9,105,102,108,104,113
C#Cc1cccc(Nc2ncnc3cc(OC)c(OCCCCCCC(=O)NO)cc23)c1,1.25% and 12.2%,3.12,9.16,8.09,1.03,0.53,1.68,2.66
O=C(NCCCNc1nc(Nc2cccc(NC(=O)N3CCCC3)c2)ncc1I)c1cccs1,62.4% and 86.2%,74.4,56.6,56.7,11.1,6.15,12.4,20.6
COc1ccc(-c2cc(=O)c3c(O)cc(OC4OC(CO)C(O)C(O)C4OC4OC(C)C(O)C(O)C4O)cc3o2)cc1O (configuration not stated) [Neodiosmin],93.3% and 85.3%,90.1,94.6,97,97.6,100,89.8,94.4
O=c1[nH]c(=O)n([C@H]2C[C@H](O)[C@@H](CO)O2)cc1Br [Bromodeoxyuridine (BrdU)],90.5% and 102%,96.1,91.2,88,80.8,79.1,90.5,99.9
COC(=O)C1=C(C)NC(C)=C(C(=O)OC2CCCN(Cc3ccccc3)C2)C1c1cccc([N+](=O)[O-])c1 (configuration not stated) [Benidipine hydrochloride],77.9% and 79.1%,71.8,76.6,84.7,86.3,79.2,81.5,85.9
CO/N=C(\C(=O)N[C@@H]1C(=O)N2C(C(=O)O)=C(CSc3nc(C)c(CC(=O)O)s3)CS[C@H]12)c1csc(N)n1 [Cefodizime Sodium],96% and 90.5%,103,100,112,97.1,104,99.6,107
C[C@@H]1C[C@H]2[C@@H]3CCC4=CC(=O)C=C[C@]4(C)[C@@]3(Cl)[C@@H](O)C[C@]2(C)[C@@]1(OC(=O)c1ccco1)C(=O)CCl [Mometasone furoate],91.2% and 98.8%,92.2,87.8,103,82.7,79,113,118
O=c1c(-c2ccc(O)cc2)coc2cc(O)cc(O)c12 [Genistein],97.4% and 105%,105,92.6,87.8,79.4,88.7,81.8,87.4
